Measurements: article PMC4552634, “A New Set of Chemical Starting Points with Plasmodium falciparum Transmission-Blocking Potential for Antimalarial Drug Discovery” (PLoS ONE, 2015)
In all, about 13,000 compounds went through this assay and about 3,200 (25%) showed an effect of 50% or more. The list shows a part of the results.

Tested on: P. falciparum stage V gametocytes
Design: BacTiter-Glo ATP luminescence viability of purified stage V gametocytes in 384-well plates, per cent inhibition versus DMSO
Conditions: 48 h, 5 µM; inhibitor

Row | Structure (SMILES) | % Inhibition
1 | CC(C)c1ccc(NC(=O)NCC2CCCN(CCCCCNC(=O)/C=C/c3ccc(Cl)c(Cl)c3)C2)cc1 (stereo not shown) [TCMDC-139519] | 58.09%
2 | CN(C)c1ccc(-c2csc(C(=O)NC3CCCCN(CCC(C)(C)C)C3)c2)cc1 (stereo not drawn) [TCMDC-134487] | -62.75%
3 | Cc1ccc(CN2CCCN(Cc3cccc(NC(=O)c4ccc(Cl)c(Cl)c4)c3)CC2)cc1 [TCMDC-141835] | 80.74%
4 | CN1CCN(Cc2ccc(-c3ccc4c(Nc5ccc(Cl)cc5F)ccnc4c3)o2)CC1 [TCMDC-138395] | -22.3%
5 | CCN(CC)CCON=Cc1cc(C)c2[nH]c3ccc(OCc4ccccc4)cc3c2c1C [TCMDC-132058] | -17.27%
6 | C[C@H](NC(=O)c1c(CN2CCC(NC(=O)CC(C)(C)C)CC2)c(-c2cccs2)nc2ccccc12)C1CCCCC1 [TCMDC-141792] | 25.58%
7 | Clc1ccc(NC(=NCCCCCCCN=C(Nc2ccc(Cl)cc2)Nc2ccc(Cl)cc2)Nc2ccc(Cl)cc2)cc1 [TCMDC-137529] | 128.8%
8 | COc1ccc2nc(C)cc(NN=Cc3cccc([N+](=O)[O-])c3)c2c1 [TCMDC-123972] | 49.98%
9 | O=C(NCCNc1noc(-c2sccc2Br)n1)c1ccc(Cl)cc1 [TCMDC-134182] | 2.834%
10 | Nc1ccc(-c2ccc(NC(=O)Nc3cc(C(F)(F)F)ccc3F)cc2)cn1 [TCMDC-133410] | 11.7%
11 | CCn1c(-c2nonc2N)nc2c(-c3ccccc3)ncc(OCCCNCCCN3CCOCC3)c21 [TCMDC-135858] | 109%
12 | CCc1ccc(NC(=O)c2cccc(CN3CCCN(Cc4ccc(OC)cc4)CC3)c2)cc1 [TCMDC-135990] | -23.52%
13 | COc1cc(-c2cnc(N)c(-c3nc4ccccc4[nH]3)c2)cc(OC)c1OC [TCMDC-138793] | 9.298%
14 | CCOC(=O)c1ccc(NC(=O)Nc2cccc(-c3cccc(-c4nc5ccc(F)cc5[nH]4)c3)c2)cc1 [TCMDC-133268] | -1.066%
15 | N#Cc1cc(C(=O)Nc2ccccc2)c(N)nc1SCC(=O)Nc1ccc(Br)cc1 [TCMDC-124873] | -53.64%
16 | CCC(C)NC(=O)Nc1ccc(-c2cccc(-c3nc4c(C)cccc4[nH]3)c2)cc1 (stereo not drawn) [TCMDC-133238] | -3.731%
17 | Cc1cccc2[nH]c(-c3ccc(-c4cccc(NC(=O)c5cccc(C(N)=O)c5)c4)cc3)nc12 [TCMDC-132197] | 5.465%
18 | COc1ccc2nccc(N3CCC(CCNCc4cc5c(cn4)OCCO5)CC3)c2c1.Cl [TCMDC-133537] | 9.41%
19 | CCc1cn(C)c2c(N3CCCC3=O)cc(C(=O)N[C@@H](Cc3ccccc3)[C@H](O)CNC(C)(C)CCCC(C)C)cc12 [TCMDC-135199] | 78.23%
20 | O=C(CC1NC(=O)c2ccccc21)Nc1ccc(-c2ccc(-c3nc4ccc(C(F)(F)F)cc4[nH]3)cc2)cc1 (stereo not drawn) [TCMDC-137095] | 71.74%
21 | COc1cc(C(=O)NC2CCC(CN3CCC(c4c[nH]c5ccccc45)CC3)CC2)cc(Cl)n1 (stereo not shown) [TCMDC-139937] | 89.84%
22 | COc1ccc2ccccc2c1CCCCN1CCN(CC(c2ccc(F)cc2)N2CCN(C(C)C)CC2)CC1 (stereo not drawn) [TCMDC-134847] | 46.9%
23 | Cc1cc(CNCCCCCCNCc2ccc(Cl)cc2)ccc1O [TCMDC-140414] | 43.51%
24 | CCc1ccc(C(=O)NC(=O)c2ccccc2O)cc1 [TCMDC-123479] | 19.58%
25 | CCCOc1ccc(OCCCON2C(N)=NC(N)=NC2(C)C)cc1 [TCMDC-131737] | 9.517%

Row | Structure (SMILES) | % Inhibition
26 | c1ccc(COc2ccc(Nc3ncnc4cnc(-c5ccc(CNc6cccnc6)o5)cc34)cc2)cc1 [TCMDC-137776] | 19.44%
27 | OCC(CO)(CO)NCc1ccc2c3c(cccc13)-c1ccccc1-2 [TCMDC-137877] | -8.777%
28 | Oc1cccc(-c2cnc3ccc(NCc4ccc(F)cc4)nn23)c1 [TCMDC-136676] | 39.41%
29 | Cc1cccc2[nH]c(-c3cccc(-c4ccc(CNCc5ccccc5)cc4)c3)nc12 [TCMDC-132710] | 64.93%
30 | COc1ccc2cc(C(c3nnnn3CC3CCCO3)N3CCc4ccccc43)c(=O)[nH]c2c1 (stereo not shown) [TCMDC-123534] | 43.68%
31 | CCN(CC)C(C)(C)CN(Cc1ccc(-c2ccc(C(F)(F)F)cc2)cc1)C(=O)Cn1c(CCc2cccc(F)c2F)nc(=O)c2ccccc21 [TCMDC-141049] | 64.05%
32 | O=C(NCC(CCCN1CCC(c2c[nH]c3ccccc23)CC1)c1ccccc1)Nc1ccc(Cl)c(Cl)c1 (stereo not shown) [TCMDC-139507] | -18.56%
33 | NC(N)=Nc1ccc(CCc2ccc(N=C(N)N)cc2)cc1 [TCMDC-137701] | -9.941%
34 | CN(Cc1cccc(C#N)c1)C1CCN(c2cc(NC(=O)c3ccc(F)cc3)ccn2)CC1 [TCMDC-134974] | -6.144%
35 | COc1ccc(NC(=O)CCNc2cc(C)nc(NCCc3ccccc3)n2)cc1 [TCMDC-134770] | 41.15%
36 | CNC(=O)c1ccc2nc(C3CC3)n(CC3CCN(S(=O)(=O)c4cccc(Cl)c4)CC3)c2c1 [TCMDC-136189] | 88.15%
37 | Cc1ccc(C(=O)Nc2ccc(Nc3ccnc4cc(-c5ccncc5)ccc34)cc2O)cc1 [TCMDC-138294] | -17.41%
38 | Cc1ccc2nc3c(cc(C(=O)NCc4ccccc4)c(=N)n3CCCn3ccnc3)c(=O)n2c1 [TCMDC-124377] | 6.883%
39 | CC(C)OCCCNC(=O)c1nc(-c2cccc(C(F)(F)F)c2)sc1C(C)C [TCMDC-133788] | 3.705%
40 | C=C[C@]1(C)C[C@@H](OC(=O)NC(=O)CCCS(=O)(=O)c2nnc(C)s2)[C@]2(C)[C@H](C)CC[C@]3(CCC(=O)[C@H]32)[C@@H](C)[C@@H]1O [TCMDC-140927] | 24.97%
41 | CN1CCN(Cc2cc3cc(NC(=O)/C=C/c4cccc(Cl)c4)ccc3s2)CC1 [TCMDC-135630] | -63.97%
42 | CCCC(C)NC(=O)[C@H](Cc1ccccc1)NC(=O)c1ccc(O)c(-c2ccc(OC)cc2)c1 (stereo partly shown) [TCMDC-140800] | 19.41%
43 | CCNc1cc(C(=O)N[C@@H](Cc2ccccc2)[C@H](O)CNC2(Cc3cccc(Cl)c3)CCC2)cc(N2CCCCS2(=O)=O)c1 [TCMDC-135383] | 17.64%
44 | COc1ccc(NC(=O)/C=C/c2ccccc2Cl)cc1OCCN1CCC(NC2CC2)CC1 [TCMDC-140756] | -32.57%
45 | Cc1cc(Cc2ccc(S(=O)(=O)c3cc4c(cc3O)CCN(C)CC4)cc2)ccc1Cl [TCMDC-135485] | 17.27%
46 | Nc1cc(-c2ccc(Br)cc2O)nc2ccccc12 [TCMDC-138932] | 61.65%
47 | C=CCOc1cc(Cc2cnc(N)nc2N)cc(OC)c1OC [TCMDC-138042] | -3.964%
48 | CC(C)n1c(C2CCN(CC3CCN(C(=O)/C=C/c4ccc(Cl)c(Cl)c4)CC3)CC2)nc2ccccc21 [TCMDC-140212] | -15.48%
49 | CC(C)(C)NC(=O)C(c1ccc(F)cc1)N(C(=O)c1ccc(CN2CCOCC2)o1)c1ccc(C2CCCCC2)cc1 (stereo not drawn) [TCMDC-125562] | -47.12%
50 | CNCCNCc1ccc(-c2cccc(-c3nc4ccc(C(F)(F)F)cc4[nH]3)c2)cc1 [TCMDC-132826] | 78.68%

Row | Structure (SMILES) | % Inhibition
51 | Cc1ccc(O)cc1Nc1ccnc2ccc(-c3cccc(CN(C)C)c3)cc12 [TCMDC-138481] | 38.94%
52 | Cc1cccc2[nH]c(-c3cccc(-c4cccc(NC(=O)CCc5cnc[nH]5)c4)c3)nc12 [TCMDC-132158] | -23.69%
53 | O=C(Nc1ccc(OC2CCN(Cc3ccccc3)C2)c(Cl)c1)c1ccco1 (stereo not shown) [TCMDC-133971] | 37.01%
54 | CCOc1c(CCNCCCCNCCc2ccc3ccccc3c2OCC)ccc2ccccc12 [TCMDC-137759] | 109.7%
55 | CN1CCCc2ccc(NC(=O)Nc3ccc(Cl)c(Cl)c3)cc2C1 [TCMDC-133732] | -5.496%
56 | Cc1cccc(CCNC(=O)c2cc(Br)cc(N3CCN(c4ccncc4)CC3)c2)c1 [TCMDC-135149] | -71.81%
57 | COc1ccc(C(=C(C)CC(C)C(=O)O)c2ccccc2)cc1 (stereo not drawn) [TCMDC-131745] | -8.546%
58 | CC(Cc1ccc(OCCOc2ccccc2)cc1)NCC(O)c1cccc(Cl)c1 (stereo not drawn) [TCMDC-138939] | 12.28%
59 | OCC1CCN(Cc2ccc(-c3cccc(-c4nc5ccc(F)cc5[nH]4)c3)cc2)CC1 [TCMDC-133121] | 70.65%
60 | CC(C)CNCc1ccc(-c2cccc(CNC3CCN(Cc4ccccc4)CC3)c2)cc1 [TCMDC-140480] | 110%
61 | O=C(CN1CCC(NCc2cnc(-c3ccc(Cl)cc3)[nH]2)CC1)N1CCc2ccccc21 [TCMDC-138589] | 28.41%
62 | CO/C(=C\C=C\c1cc2cc(Cl)c(Cl)cc2[nH]1)C(=O)NCCCN1CCN(c2cccc(OCC(=O)Nc3ccccc3)c2)CC1 [TCMDC-139822] | -45.25%
63 | NS(=O)(=O)c1cccc(-c2ccc3nccc(-c4cccc(S(N)(=O)=O)c4)c3c2)c1 [TCMDC-138902] | 75.33%
64 | Cc1cccc2[nH]c(C3CCN(CC4CCN(C(=O)/C=C/c5ccc(Cl)c(Cl)c5)CC4)CC3)nc12 [TCMDC-140146] | -0.3523%
65 | Cc1nc2ccc3ccc(CNc4ccc5c(c4)CN([C@H](CCC(=O)O)C(=O)O)C5=O)cc3c2c(=O)[nH]1 [TCMDC-138033] | 21.85%
66 | C=C(NC(=O)c1cc(C)cc(C)c1)C(=O)OC [TCMDC-131725] | 5.196%
67 | N#Cc1cccc(-c2nc(NCc3cccc(C(F)(F)F)c3)nn2-c2cccc(C(F)(F)F)c2)c1 [TCMDC-133548] | -85.5%
68 | O=C(NC1CCCCN(Cc2ccccc2O)C1)c1cc(F)cc(F)c1 (stereo not shown) [TCMDC-141742] | 24.3%
69 | Cc1cccc(Cl)c1S(=O)(=O)Nc1cccc(CCN2CCC(N3CCCCC3)CC2)c1 [TCMDC-134063] | 18.66%
70 | O=C(/C=C/c1ccc(F)cc1)NC1CCC(CCN2CCCN(c3ccc(C(F)(F)F)cn3)CC2)CC1 (stereo not shown) [TCMDC-139724] | -25.55%
71 | CC(=Nc1ccc(Cl)c(Cl)c1)N(C)C [TCMDC-137438] | -6.563%
72 | Cc1cc(NC(=O)Nc2ccc3sccc3c2)c2ccccc2n1 [TCMDC-138970] | 36.17%
73 | COc1ccc(C2C(C(=O)OC3CCCC3)=C(C)NC3=C2C(=O)CCC3)cc1Br (stereo not shown) [TCMDC-124211] | -24.26%
